ABCB6 inh 2: ABCB6 transporter inhibitors, primary screen, K562-ABCB6 cells, flow cytometry, MLPCN library | 360,000 tested, 0.19% active | K562-ABCB6 porphyrin accumulation, 1 h; hits give low values | AID 602162, 2011 | fluorescence ratio to DMSO, % at 10 µM;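 active = fluorescence ratio to DMSO below 75%, the collection mean minus 3 SD; inconclusive = too few cells collected in the well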;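 also: signal is porphyrin accumulated inside mitochondria; 100% equals median channel fluorescence of DMSO control wells; lower ratio means ABCB6 inhibition with less porphyrin fluorescence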
TLR9-MyD88 inh: inhibitors of TLR9-MyD88 association in cells, primary screen, cell-based, CHO, BLA complementation, fluorescence; inhibition, % at 4.98 µM; CCF4 FRET ratio; Toll-like receptor 9 (Homo sapiens) + Myeloid differentiation primary response protein …; 340,000 tested, 0.21% active; AID 504734, 2011;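 active = inhibition above the mean over all tested compounds plus 3 SD, cut at about 21% in these data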;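 also: 0% = DMSO only wells and 100% = clavulanate BLA inhibitor control wells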
TLR4 MyD88 comp: inhibitors of TLR4-MyD88 association in cells, primary screen, cell-based, HeLa CL3-4, BLA complementation, FRET ratio | 200,000 tested, 0.18% active | HeLa CL3-4 TLR4/MyD88 BLA complementation | inhibition, % at 8.4 µM | Toll-like receptor 4 (Homo sapiens) + Myeloid differentiation primary response protein … | AID 861, 2007; in the data active = inhibition above about 25%;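 also: 0% = vehicle and 100% = reference inhibitor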
NOD2 RIPK2 PPI: NOD2-RIPK2 binding disruptors in cells, primary screen, fluorescence, CHO cells, BLA complementation | Receptor-interacting serine/threonine-protein kinase 2 (Homo sapiens), O43353 | CCF4 ratio | inhibition, % at 4.98 µM | 360,000 tested, 0.38% active; in the data active = inhibition above about 21%;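 also: 0% = vehicle only and 100% = reference blocker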
Myeloid diff 2: induction of myeloid progenitor differentiation, primary screen, cell-based, flow cytometry, MLPCN library; ER-HoxA9 myeloid progenitors, lysozyme-GFP differentiation; calls only at 10 µM; 360,000 tested, 1% active; AID 624256, 2012;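 active = normalized GFP-positive differentiation at or above the plate's own cutoff, the solvent-only control mean plus 3 SD; inconclusive = no clear call, values can overlap the other calls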;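 also: cells exposed to compound for four days before flow analysis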
Myeloid diff CP1: inducers of myeloid progenitor differentiation, confirmation, cell-based, GFP/Mac1 flow cytometry, cherry pick 01. ER-HoxA9 myeloid progenitors, GFP/Mac1 double-positive flow. calls only. shares compounds with Myeloid diff 2. 2,300 tested, 2% active;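 active = share of green or green-and-red cells above 9 and 9% in run 1 or 4 and 3% in run 2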
GFP autofluor: flagged as fluorescent in myeloid differentiation counter-screen; ER-HoxA9 myeloid progenitors, no estrogen, GFP autofluorescence flow cytometry; vehicle wells 0%, positive control 100%; shares compounds with Myeloid diff 2; fluorescence response, % (concentration not given with the values); AID 651707; 2,300 tested, 7.4% active;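 active = over 5% cells positive for green fluorescent reporter, or over 2% positive for both it and APC stain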;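 also: range taken on the double positive population between DMSO and positive control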
* hit, by the source's call; i = inactive; ? = inconclusive; nt = no result shown; + = active, no number. An excerpt weighted towards active compounds, which were near 1.7% of everything screened.

SMILES	ABCB6 inh 2	TLR9-MyD88 inh	TLR4 MyD88 comp	NOD2 RIPK2 PPI	Myeloid diff 2	Myeloid diff CP1	GFP autofluor
Cc1nc2ccc(S(=O)(=O)NCC(=O)N3CCC(C)CC3)cc2s1	90	-1	5	-2	i	i	0
O=C(NCC(c1ccco1)N1CCCC1)c1ccccc1Sc1ccc(C(F)(F)F)cc1[N+](=O)[O-] (centres undefined)	90	5	nt	7	i	nt	nt
COc1ccc(S(=O)(=O)NC(=O)C2(C)CCN2C(=O)Cc2ccccc2Cl)cc1OC (centres undefined)	96	nt	nt	-3	i	nt	nt
CCc1nc2c(OCc3ccc4c(c3)OCO4)cccn2c1N(C=O)Cc1ccc(OC)cc1	98	nt	nt	6	i	nt	nt
COc1ccc2nc(C)cc(SCC(=O)NNC(=O)COc3cccc4ccccc34)c2c1	84	3	-4	-12	i	nt	nt
N#Cc1cc(C#N)c(SCC(=O)N2CC(=O)Nc3ccccc32)nc1N	103	-6	nt	-2	i	i	1
CS(=O)(=O)c1ccc(C(=O)N2CCN(C(=O)c3ccco3)CC2)cc1	92	-3	nt	2	i	nt	nt
Cc1cc(C)nc(-n2ncc3c2CC(c2ccccc2)CC3=O)n1 (centres undefined)	101	-5	-7	-6	i	nt	nt
CC(C)(C)[C@@H]1COC(=O)[C@H](Cc2ccc(F)cc2)CC/C=C\C[C@@H](CC(=O)N(CCO)Cc2ccccc2)C(=O)N1	93	-2	nt	7	i	nt	nt
COc1cccc(-c2csc(N3CCN(CC(=O)Nc4ccc5c(c4)OCO5)CC3)n2)c1	91	-2	-7	1	i	i	0
CC(Oc1ccc(Br)cc1)C(=O)Nc1nc(-c2ccccn2)cs1 (centres undefined)	96	2	nt	-5	+	i	0
COc1cc(OC)c2c(-c3cccc(-c4ccc(N(C)C)cc4)c3)cc(=O)oc2c1	104	4	nt	6	nt	nt	nt
C/C(CC(=O)Nc1c(C)cc(C)cc1C)=N\NC(=O)Cc1ccccc1	93	-3	nt	-9	nt	nt	nt
CC(C)NS(=O)(=O)c1ccc(NC(=O)NC2CCCCC2)cc1	86	1	-4	-6	i	nt	nt
Cc1cc(C)n(-c2nc3ccccc3nc2N2CCN(C(=O)c3ccc(F)cc3)CC2)n1	102	-2	0	-1	i	i	0
Cn1ccc2c(-c3ccc(C(C)(C)C)cc3)cc3c(c21)C1CCC3O1 (centres undefined)	104	nt	nt	-1	+	+	0
CN1CCN(c2cc(N3CCN(C(=O)c4ccco4)CC3)c3c4c(onc24)-c2ccccc2C3=O)CC1	103	-5	nt	-4	i	nt	nt
CC(C)n1nnnc1C1c2ccccc2C(=O)N1Cc1ccco1 (centres undefined)	104	nt	nt	-21	+	i	2
COC(=O)c1cnn(-c2nc(OC)cc(OC)n2)c1C	103	-6	-19	0	i	nt	nt
CC(=O)NN1C(=O)c2ccc3c4c(ccc(c24)C1=O)C(=O)N(NC(C)=O)C3=O	94	-9	nt	0	+	i	0
CCOC(=O)C1(CCOC)CCN(Cc2cccc(OCc3ccccc3)c2)CC1	106	3	nt	-4	i	nt	nt
O=C(C1CCCCN1S(=O)(=O)c1ccccc1)N1CCCCC1 (centres undefined)	97	-8	6	5	+	i	0
N#CC1C(=O)NC(=O)CC12CCCCC2 (centres undefined)	100	3	nt	-2	i	i	0
CC(Oc1cccc(Br)c1)C(=O)NNC(=O)c1ccccn1 (centres undefined)	100	-1	nt	3	+	i	2
Cc1cccc(N2CCN(S(=O)(=O)c3c(C)[nH]c(C)c3C(=O)N3CCCC3)CC2C)c1 (centres undefined)	100	-12	nt	11	i	nt	nt
COc1nc(-c2ccccc2)nc(C)c1CC(=O)O	99	6	-6	3	i	i	0
Cn1c(=O)c2c(ncn2Cc2nnc(N)s2)n(C)c1=O	100	-2	-7	-9	i	nt	nt
O=[N+]([O-])c1ccc(/C=[N+](\[O-])[C@@H]2CCCC[C@@H]2/[N+]([O-])=C/c2ccc([N+](=O)[O-])o2)o1	99	11	nt	6	+	i	0
O=c1[nH][nH]c2ccccc2c1=O	97	nt	nt	-2	i	nt	nt

Assay outcomes from PubChem BioAssay.
